This is part of a sample that, as a whole, favours compounds with a hit. Of some 79,000 tested, about 15% had one in any assay. Cut-off read from the data, not from the text of the source: active = growth inhibition above about 70%; inactive = the rest.
Key:
[1] = NCI Yeast Anticancer Drug Screen. Data for the rad50 strain (AID 155);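 note: 0% = growth of vehicle-only cultures of the same strain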; settings: S. cerevisiae rad50 strain growth inhibition; at 50.0 µM; hits give high values
Procedure, shortened: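 Cells are treated with compound, grown, and their growth is then scored against vehicle-only cultures of the same repair-deficient yeast strain.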

[2] = NCI Yeast Anticancer Drug Screen. Data for the mec2-1 strain (AID 157); settings: S. cerevisiae mec2-1 strain, at 50.0 µM, hits give high values
Procedure, shortened: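 Vehicle-treated cultures served as reference for growth inhibition of compound-exposed mec2-1 yeast.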

[3] = NCI Yeast Anticancer Drug Screen. Data for the sgs1 mgt1 strain (AID 161);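 note: 0% = growth of cultures given vehicle only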; settings: S. cerevisiae sgs1 mgt1 strain, at 50.0 µM, hits give high values
Procedure, shortened: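 Test agents were incubated with a DNA-repair-mutant yeast strain. Growth was then read and compared against vehicle-treated controls.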

[4] = NCI Yeast Anticancer Drug Screen. Data for the cln2 rad14 strain (AID 165);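 note: 0% = growth equal to vehicle treated cultures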; settings: S. cerevisiae cln2 rad14 strain, at 50.0 µM, hits give high values
Procedure, shortened: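 Each compound was tested on cln2 rad14 yeast. Inhibition of growth was calculated against vehicle-exposed controls.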

[5] = NCI Yeast Anticancer Drug Screen. Data for the bub3 strain (AID 167); settings: S. cerevisiae bub3 mutant strain, at 50.0 µM, hits give high values
Procedure, shortened: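 Part of a panel of yeast mutants defective in DNA damage repair or cell cycle regulation. Each strain is grown with compound, and inhibition is calculated relative to solvent-treated cultures.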

[6] = NCI Yeast Anticancer Drug Screen. Data for the mlh1 rad18 strain (AID 175); settings: S. cerevisiae mlh1 rad18 strain growth inhibition; at 50.0 µM; hits give high values
Procedure, shortened: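 Vehicle-treated cultures served as the reference for growth inhibition in a yeast strain carrying DNA damage repair alterations exposed to each compound.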

Measured: growth inhibition

CCN(CC)CCCC#N
inactive: [1] -5.25% | [2] 4.7% | [3] -8.8% | [4] -13% | [5] -2.6% | [6] -2.85%

CC1(C(=O)O)CCCC2(C)C3=CC(=O)CCC3=CCC12 (stereo unspecified)
inactive: [1] -3.7% | [2] 18.1% | [3] 8.7% | [4] 2.95% | [5] 24.7% | [6] 4.5%

COC(=O)c1cccc(C)c1C(=O)c1ccc(C)cc1C
inactive: [1] 9.65% | [2] 26.6% | [3] 53.1% | [4] -22.5% | [5] 57.8% | [6] 57.2%

CCCCCCCCC(O)C(O)CCCCCCCC(=O)OC (stereo unspecified)
inactive: [1] -15.3% | [2] 5% | [3] -4.55% | [4] -105% | [5] 30.5% | [6] -22.9%

CCCCNCC1C(O)CCC2CN3CCc4c([nH]c5ccccc45)C3CC21 (stereo unspecified)
inactive: [1] 15.9% | [2] 5.85% | [3] 11.3% | [4] 9.9% | [5] 6.05% | [6] 16.9%

O=C(O)/C=C/C1CCCCC1
inactive: [1] 26.4% | [2] 14.3% | [3] 3.95% | [4] 4.35% | [5] -6.4% | [6] 21.2%

CCC(C)CC(C)C1=NC(C)(C)CC(C)O1 (stereo unspecified)
inactive: [1] 3.65% | [2] -6.55% | [3] 0.75% | [4] -16.6% | [5] 0.2% | [6] 8.3%

C=CC(=O)NC(=O)/C=C/c1cccnc1
inactive: [1] 17.4% | [2] -8.05% | [3] 1% | [4] -3.25% | [5] 10.7% | [6] 5.5%

COc1cc(N2C(=O)CSC2=S)cc(OC)c1OC
inactive: [1] 21.3% | [2] 12.3% | [3] 61.8% | [4] 25.4% | [5] 33.8% | [6] 23.4%

O=C(O)c1ccc(CS(=O)(=O)c2ccccc2C(=O)O)cc1
inactive: [1] 9% | [2] -0.6% | [3] 2.05% | [4] 15.8% | [5] 5.6% | [6] 20.2%

O=C(OCC1OCOC(COC(=O)c2ccccc2)C(OC(=O)c2ccccc2)C1OC(=O)c1ccccc1)c1ccccc1 (stereo unspecified)
inactive: [1] 9.85% | [2] 8.35% | [3] -4.6% | [4] -13.8% | [5] -0.65% | [6] 19.6%

NC(CCCNCc1ccccc1)C(=O)O (stereo unspecified)
inactive: [1] 31.9% | [2] 6.85% | [3] 1.65% | [4] 12.3% | [5] 36.9% | [6] 16.3%

COc1ccc(C2COc3c(ccc(OC)c3OC)C2=O)cc1OC (stereo unspecified)
inactive: [1] -20.7% | [2] -1% | [3] -1.2% | [4] -6.5% | [5] -0.5% | [6] -18.5%

Cc1cccc(N=Nc2ccc(O)c(CN(C)C)c2)c1
inactive: [1] -17% | [2] 8.9% | [3] -0.35% | [4] -5.5% | [5] 29.1% | [6] 20.2%

CCCCCNC(=O)c1ccc(C)cc1
inactive: [1] 2.5% | [2] -4.15% | [3] 1.05% | [4] -12.6% | [5] -10.8% | [6] -70%

C=C1CC(Cn2cc(C)c(=O)[nH]c2=O)(c2ccc(-c3ccccc3)cc2)OC1=O (stereo unspecified)
inactive: [1] 8.9% | [2] -5.35% | [3] 38.6% | [4] 37.7% | [5] 29.5% | [6] 47.1%

COc1ccc2ccccc2c1Br
inactive: [1] -11.3% | [2] 8.25% | [3] -3.25% | [4] -24.1% | [5] -19.3% | [6] 8.65%

CC(=O)NC(CSCC(=O)c1ccccc1)C(=O)O (stereo unspecified)
inactive: [1] -12.6% | [2] -8% | [3] -10.3% | [4] -6.05% | [5] -18.8% | [6] -3.5%

CNc1nc(Cl)nc2c1nc(SC)n2-c1ccccc1
inactive: [1] 7.15% | [2] -17.8% | [3] 4.2% | [4] -13.2% | [5] 18.2% | [6] 17.4%

Cc1c(C)c(C(=O)O)c(C)c(C)c1C(=O)O
inactive: [1] 25.9% | [2] -8.1% | [3] 17.9% | [4] 9.1% | [5] 24.4% | [6] 0.05%

Cc1ccccc1SCC(N)=O
inactive: [1] 6.55% | [2] 9.1% | [3] -0.85% | [4] -12.1% | [5] 5.35% | [6] -0.7%
